Source: PubChem BioAssay
Sampled rows, rich in hits. Any-hit rate of the full collection: about 2.4%.
Pol kappa inh-1: DNA polymerase kappa (human) inhibition; Potency, µM (highest dose often 107 µM), actives largely listed as inhibitors; 400,000 tested, 0.53% active; Q9UBT6; purified Pol kappa, fluorescent DNA synthesis assay, 10 min
Target sequence (Q9UBT6 whole entry, looked up): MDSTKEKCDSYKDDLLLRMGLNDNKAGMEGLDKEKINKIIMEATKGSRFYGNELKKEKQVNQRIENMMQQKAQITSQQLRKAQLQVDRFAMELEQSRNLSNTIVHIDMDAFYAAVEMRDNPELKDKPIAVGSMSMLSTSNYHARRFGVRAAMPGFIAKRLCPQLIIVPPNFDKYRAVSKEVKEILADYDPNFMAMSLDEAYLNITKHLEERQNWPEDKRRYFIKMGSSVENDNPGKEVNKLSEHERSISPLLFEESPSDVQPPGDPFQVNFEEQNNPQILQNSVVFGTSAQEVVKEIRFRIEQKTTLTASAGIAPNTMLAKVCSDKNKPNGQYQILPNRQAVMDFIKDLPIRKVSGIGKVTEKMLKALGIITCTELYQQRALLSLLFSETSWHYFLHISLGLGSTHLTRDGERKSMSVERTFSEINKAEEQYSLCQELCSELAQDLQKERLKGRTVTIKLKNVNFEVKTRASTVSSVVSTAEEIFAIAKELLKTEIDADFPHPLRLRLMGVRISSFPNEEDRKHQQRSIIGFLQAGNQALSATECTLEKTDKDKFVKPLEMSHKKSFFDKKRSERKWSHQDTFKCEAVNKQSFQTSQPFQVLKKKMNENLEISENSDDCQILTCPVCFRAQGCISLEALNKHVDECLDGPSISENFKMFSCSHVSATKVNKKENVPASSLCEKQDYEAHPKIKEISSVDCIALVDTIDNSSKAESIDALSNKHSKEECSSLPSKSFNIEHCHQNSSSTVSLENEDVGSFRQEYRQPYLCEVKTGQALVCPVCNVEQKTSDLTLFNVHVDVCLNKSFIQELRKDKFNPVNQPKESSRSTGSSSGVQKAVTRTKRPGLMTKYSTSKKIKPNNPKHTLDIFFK
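First, compounds were pin-transferred onto 10 nM Pol kappa. After 15 min at room temperature, substrate was added to 50 nM final. Fluorescence was then measured kinetically at 0 and 10 min.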
WRN inhibitor: inhibitors of human WRN helicase | Q14191 | WRN helicase unwinding, fluorescent forked duplex, kinetic | Potency, µM (doses to about 114 µM), most hits filed as inhibitors | 360,000 tested, 0.46% active | AID 651768; also: nearly all actives have a fitted effect of over 55% in size
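Screening of the MLSMR collection measured strand separation of a quenched forked DNA duplex (100 nM) by 20 nM WRN with 2 mM ATP, all final. Compounds were preincubated with enzyme 15 min at room temperature.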
FEN1 inh: blocks human flap endonuclease 1. AID 588795. Recombinant FEN1 flap cleavage, fluorescence, 15 min. Potency, µM (top dose mostly 114 µM), hits mostly inhibitors. 390,000 tested, 0.35% active. P39748; also: nearly all actives have a fitted effect of over 65% in size
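Enzyme 10 nM, 15 min RT preincubation with compound; start with substrate 50 nM final; reads at 0 and 15 min; qHTS titration, four-parameter Hill fit.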
Pol iota inh: blocks human DNA polymerase iota activity | Q9UNA4 | Pol iota fluorescent replication assay, 10 min | Potency, µM (doses to about 115 µM), usual class: inhibitors | 390,000 tested, 1% active | AID 588590
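Fluorescent replication assay read twice, at 0 min and 10 min after adding 50 nM (final) substrate. Enzyme (10 nM) and compounds were first incubated 15 min at room temperature; enzyme-free buffer wells were negative controls.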
Pol beta inh: DNA polymerase beta (human) inhibition | P06746 | Pol beta primer extension/strand displacement, fluorescence kinetic | Potency, µM (series often up to 114 µM), hits mostly inhibitors | 340,000 tested, 1.3% active | AID 485314
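Pol beta (10 nM) was preincubated with compound for 15 min at room temperature. The reaction was then started with 50 nM substrate and read immediately and after a further 10 min at room temperature.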
Pol eta inh-1: inhibitors of human DNA polymerase eta | 390,000 tested, 1.2% active | Potency, µM (top dose mostly 114 µM), usual class: inhibitors | recombinant Pol eta, fluorescent DNA replication assay
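Pol eta at 10 nM preincubated with compounds 15 min at room temperature; reaction started with fluorescent substrate (50 nM final) and read kinetically at 0 and 10 min.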
Pol kappa inh-2: confirmation of human DNA polymerase kappa inhibitors; shares compounds with Pol eta inh-1; purified Pol-kappa, fluorescent strand-displacement substrate; Potency, µM, usual class: inhibitors; 920 tested, 76% active; AID 720501
Pol eta inh-2: Pol eta (human) inhibition, cherry-pick confirmation. shares compounds with Pol eta inh-1. Pol eta primer extension, TAMRA/BHQ fluorescence, 10 min. Potency, µM, usual class: inhibitors. 2,600 tested, 64% active. AID 720502
Of the large screens only hits and unclear results are named; the others gave an inactive call (follow-up assays come after a bar, where shown). Calls follow the shape of the dose curve; as a rule, active = well fitted curve in the direction sought with a large enough effect; inconclusive = small, poorly fitted or top-dose-only effect, or another doubt; inactive = no such curve, though single readings can be large; an effect the other way counts as inactive or inconclusive.

Cc1cccc(OCC(=O)Nc2ccc(OCc3cc(=O)n4cc(C)ccc4n3)cc2)c1	none (no result: WRN inhibitor)
CCOc1ccccc1CNCCSc1nnnn1C	none (no result: WRN inhibitor)
C=CCn1c(SCC(=O)N2CCCC2)nc2scc(-c3cccs3)c2c1=O	Pol eta inh-1 inconclusive
CC(=O)Nc1ccc2c(O)cc(S(=O)(=O)O)cc2c1	Pol kappa inh-1 inconclusive, FEN1 inh inconclusive, Pol iota inh 20µM, Pol eta inh-1 32µM (no result: Pol beta inh) | Pol kappa inh-2 inconclusive | Pol eta inh-2 inconclusive
Cc1[nH][nH]c(=O)c1C(c1ccc(N(C)C)c(Br)c1)c1c(C)[nH][nH]c1=O	none
CC[C@H](NC(C)C)[C@H](O)c1ccc(O)c(O)c1	none (no result: WRN inhibitor, FEN1 inh, Pol iota inh, Pol beta inh, Pol eta inh-1)
CN(C)c1ccc(C=O)c(Cl)c1	none (no result: WRN inhibitor, Pol beta inh, Pol eta inh-1)
O=C(O)CCN1CC2([N+](=O)[O-])C=CC(=O)C([N+](=O)[O-])(C1)C2CC(=O)c1ccccc1 (stereo not drawn)	Pol kappa inh-1 inconclusive, Pol iota inh inconclusive, Pol beta inh 28µM, Pol eta inh-1 18µM | Pol kappa inh-2 17 | Pol eta inh-2 30
O=C(NCc1cccc(CNC(=O)c2ccco2)c1)c1ccco1	none
FC(F)OC(Cl)C(F)(F)F (stereo not drawn)	none (no result: WRN inhibitor, FEN1 inh, Pol iota inh, Pol beta inh, Pol eta inh-1)
O=C(O)c1ccc(-n2c(-c3cc(-c4ccco4)[nH]n3)n[nH]c2=S)cc1	Pol kappa inh-1 inconclusive, WRN inhibitor inconclusive, Pol iota inh inconclusive, Pol beta inh inconclusive, Pol eta inh-1 10µM | Pol eta inh-2 30
CC(Oc1ccc2ccc(=O)oc2c1)C(=O)NC(Cc1c[nH]c2ccc(O)cc12)C(=O)O (stereo not drawn)	Pol kappa inh-1 inconclusive, Pol iota inh inconclusive, Pol beta inh inconclusive, Pol eta inh-1 22µM | Pol eta inh-2 inconclusive
Cc1ccc(OCC(=O)O)c(O)c1	none (no result: Pol beta inh)
CC1=NOC(=O)/C1=C\c1ccc(-c2ccc(Br)cc2C(=O)O)o1	Pol kappa inh-1 79µM, WRN inhibitor 50µM, Pol iota inh inconclusive, Pol beta inh 13µM, Pol eta inh-1 40µM | Pol kappa inh-2 34
O=C(O)c1ccc(Cn2nnc3sc4c(c3c2=O)CCCC4)cc1	Pol kappa inh-1 inconclusive, Pol iota inh inconclusive, Pol eta inh-1 20µM | Pol eta inh-2 inconclusive
Cc1cc(C=O)c(C)n1-c1sc2c(c1C(=O)O)CCCC2	Pol eta inh-1 inconclusive
O=S(=O)(c1cccc(C(F)(F)F)c1)N1CCN(c2nc(-c3cccs3)nc3cc(Cl)ccc23)CC1	none (no result: WRN inhibitor, Pol beta inh, Pol eta inh-1)
COc1ccc(-n2c(C)cc(/C=C/c3nc(O)c([N+](=O)[O-])c(=O)[nH]3)c2C)cc1	Pol kappa inh-1 50µM, FEN1 inh inconclusive, Pol iota inh inconclusive, Pol eta inh-1 20µM | Pol eta inh-2 inconclusive
Cn1nnnc1SCC1=C(C(=O)O)N2C(=O)C(NC(=O)C3CC3c3ccccc3)C2SC1 (stereo not drawn)	Pol kappa inh-1 inconclusive, WRN inhibitor inconclusive, Pol iota inh 14µM, Pol beta inh 32µM, Pol eta inh-1 14µM | Pol kappa inh-2 67 | Pol eta inh-2 48
O=C(N/N=C/c1cc(Br)c(O)c(Br)c1O)c1ccc2c(c1)OCCO2	Pol iota inh inconclusive, Pol beta inh 40µM, Pol eta inh-1 inconclusive | Pol kappa inh-2 34 | Pol eta inh-2 inconclusive
O=C(NN1C(=O)C2CC=C(Cl)CC2C1=O)c1ccncc1 (stereo not drawn)	Pol kappa inh-1 50µM, WRN inhibitor inconclusive, Pol iota inh 40µM, Pol beta inh 3.2µM, Pol eta inh-1 10µM | Pol eta inh-2 60
CCOc1ccc(C(=O)N/N=C/c2ccc(-c3ccc(S(=O)(=O)Nc4ncccn4)cc3)o2)cc1	Pol kappa inh-1 inconclusive, WRN inhibitor inconclusive, FEN1 inh inconclusive, Pol iota inh 18µM, Pol eta inh-1 22µM | Pol kappa inh-2 24 | Pol eta inh-2 inconclusive
CC(=O)/C=C/c1ccccc1Oc1c(F)c(F)nc(F)c1F	Pol iota inh inconclusive
Cc1ccc(NC(=O)c2ccc(-n3cccn3)c([N+](=O)[O-])c2)cc1	none
C[C@H](CCC(=O)NCC(=O)O)C1CC[C@H]2[C@H]3C(C[C@H](O)[C@]12C)[C@@]1(C)CC[C@@H](O)C[C@H]1C[C@H]3O (stereo partly drawn)	none (no result: WRN inhibitor, FEN1 inh, Pol iota inh, Pol beta inh, Pol eta inh-1)
CCOCCCNc1nc2c(C)cccn2c(=O)c1/C=C1\SC(=S)N(C(C)CC)C1=O (stereo not drawn)	WRN inhibitor inconclusive, Pol eta inh-1 79µM | Pol kappa inh-2 27
C/C(=N\Nc1cccc(C(=O)O)c1)c1ccc(Cl)s1	Pol kappa inh-1 71µM, Pol iota inh 35µM, Pol beta inh 32µM, Pol eta inh-1 20µM | Pol eta inh-2 27
C/C(=N\Nc1ccc(Cl)c(C(=O)O)c1)c1cccs1	Pol kappa inh-1 inconclusive, Pol iota inh inconclusive, Pol beta inh 14µM, Pol eta inh-1 18µM | Pol eta inh-2 30
CCn1cc2nc(SCc3cccc(C(F)(F)F)c3)n(Cc3ccc(C)cc3)c(=O)c2n1	none (no result: WRN inhibitor)
Cc1ccc(NC(=O)CCC(=O)c2ccc(Cl)s2)nc1	Pol kappa inh-1 inconclusive, Pol iota inh inconclusive, Pol eta inh-1 40µM (no result: Pol beta inh) | Pol kappa inh-2 inconclusive
COc1ccc(SCC(c2ccccc2)N2CCN(CC(C)C)CCC2=O)cc1 (stereo not drawn)	none (no result: WRN inhibitor, Pol beta inh, Pol eta inh-1)
Cc1c(OC(C)C(=O)NC(Cc2c[nH]c3ccc(O)cc23)C(=O)O)ccc2c1oc(=O)c1ccccc12 (stereo not drawn)	Pol kappa inh-1 inconclusive, WRN inhibitor inconclusive, FEN1 inh inconclusive, Pol iota inh 45µM, Pol beta inh 2.5µM, Pol eta inh-1 20µM | Pol eta inh-2 inconclusive
CCOC(=O)C1Nc2ccc(C)cc2C2C=CCC12 (stereo not drawn)	Pol iota inh inconclusive (no result: Pol beta inh)
Fc1ccccc1-c1ccc(-c2nc3ccc(Cl)cn3c2Nc2ccc(Cl)cc2)o1	Pol kappa inh-1 inconclusive (no result: WRN inhibitor, Pol beta inh, Pol eta inh-1)
Cc1ccc(-c2csc3ncn(CC#N)c(=O)c23)cc1C	Pol kappa inh-1 79µM, FEN1 inh inconclusive, Pol iota inh 28µM, Pol beta inh 32µM, Pol eta inh-1 20µM | Pol kappa inh-2 60 | Pol eta inh-2 54
Cc1cccc(NC(=O)CSc2nc3ccccc3c3nc(CCn4cncc4C)nn23)c1	none (no result: WRN inhibitor)
COC(=O)Cc1cc(C)cc2c(=O)cc(-c3ccoc3)oc12	WRN inhibitor inconclusive, Pol iota inh inconclusive, Pol eta inh-1 50µM (no result: Pol beta inh) | Pol eta inh-2 inconclusive
N=C1/C(=C/c2ccc(OCc3ccccc3F)cc2)C(=O)N=C2SC(CC(=O)N3CCOCC3)=NN12	Pol kappa inh-1 inconclusive, Pol iota inh 25µM, Pol beta inh inconclusive | Pol eta inh-2 inconclusive
NC(=O)c1ccc(-n2c(CCC(=O)O)ccc2-c2cccs2)cc1	none
